# Measurements: PubChem BioAssay (Tox21)
# “And” between values parts separate entries of the source, which are not always exact repeats. Equal values may be shown once. Results filed as inconclusive are left out. The source made the active and inactive calls. The call rests on the fitted dose curve; in most records, active means well fitted activation curve with a large enough effect in the signal ratio in the repeat runs (not every such curve was filed as active); inconclusive means weak or mixed curves, or effect the other way; inactive means no such curve, though single readings can be large or run the other way; the % refers to the signal ratio.
# Experiment: qHTS assay for small molecule agonists of the antioxidant response element (ARE) signaling pathway (AID 743202)
# Settings: HepG2 ARE-bla reporter, beta-lactamase FRET, 16 h; series mostly up to 73.3 µM; activation: at the top concentration
# Source text: U.S. Tox21 Program National Center for Advancing Translational Sciences [NCATS] NIH Chemical Genomics Center [NCGC] U.S. Environmental Protection Agency [EPA] National Institutes of Environmental Health Sciences [NIEHS] National Toxicology Program [NTP] U.S. Food and Drug Administration [FDA] Tox21 Assay Overview: Oxidative stress has been implicated in the pathogenesis of a variety of diseases ranging from cancer to neurodegeneration. The antioxidant response element (ARE) signaling pathway plays an important role in the amelioration of oxidative stress. The CellSensor ARE-bla HepG2 cell line (Invitrogen) can be used for analyzing the Nrf2/antioxidant response signaling pathway. Nrf2 (NF-E2-related factor 2) and Nrf1 are transcription factors that bind to AREs and activate these genes. The CellSensor ARE-bla Hep G2 cell line contains a beta-lactamase reporter gene under control of the Antioxidant Response Element (ARE) stably integrated into HepG2 cells. The activation of the report gene under culture conditions can be detected by fluorescence intensity. This cell line has been used to screen the Tox21 10K compound library to identify agonists that induce oxidative stress.
# Tox21 Assay Protocol Summary: The ARE-bla cells were dispensed at 2,000 cells/5 ul/well in 1536-well black wall/clear bottom plates using a Multidrop dispenser. After the assay plates were incubated at a 37 C/5% CO2 incubator for 5 hours, 23 nL of compounds dissolved in DMSO, positive controls or DMSO only was transferred to the assay plate by a pin tool. The plates were incubated at 37 C for 16 hours. After 1 uL of LiveBLAzer B/G FRET substrate was added using a Flying Reagent Dispenser, the plates were incubated at room temperature for 2 hours, and fluorescence intensity was measured by an Envision plate reader.
# On the % scale 0 is the no-effect control and ±100 the full control effect; potency means the concentration at half of the fitted maximal effect.
SMILES,Potency,activation
CCCCC/C=C\C/C=C\CCCCCCCC(=O)NC(C)c1ccccc1 (stereo not given),29.8 µM (active),
Nc1ccc(S(=O)(=O)Nc2ccccc2)cc1,,5.95% (inactive)
C=CC(=O)OCCOCCOC(=O)C=C,30.8 µM (active),
Cc1cc(C(=O)O)ccc1[N+](=O)[O-],,3.07% (inactive)
CCCCCCc1ccc(-c2ccc(C#N)cc2)cc1,,-2.12% (inactive)
O=C(Nc1ccccc1)c1ccccc1O,24.3 µM (active),
CCOCC(O)COc1ccc(NC(=O)CC[S+](C)C)cc1 (stereo not given),,6.96% (inactive)
c1ccc(CNCCNCc2ccccc2)cc1,,-1.2% (inactive)
C/C(=C(\CCOP(=O)(O)O)SC(=O)c1ccccc1)N(C=O)Cc1cnc(C)nc1N,,14.1% [at 8.36 µM] (inactive)
CCCCC(CC)CN1C(=O)C2C3C=CC(C3)C2C1=O (stereo not given),,1.75% (inactive)
CCC(CC)Nc1ccc(C)c(C)c1,,-5.04% (inactive)
CCCn1cnc2c1c(=O)n(CCCCC(C)=O)c(=O)n2C,,0.866% (inactive)
Cc1ccccc1S(=O)(=O)O,,-2.33% [at 94.8 µM] (inactive)
CC1(c2ccccc2)OC(C(=O)O)=CC1=O (stereo not given),,-0.781% (inactive)
CCCCCCCCO[C@@H]1O[C@H](CO)[C@@H](O)[C@H](O)[C@H]1O,,2.08% (inactive)
CCCC(=O)Nc1ccc(O)c(C(C)=O)c1,,-1.36% (inactive)
C/C=C/C(=O)CC,,-1.61% [at 18.1 µM] (inactive)
OCCN1CCN(CCCN2c3ccccc3C=Cc3ccccc32)CC1,,-10.6% (inactive)
Nc1cccc([N+](=O)[O-])c1,,18.3% (inactive)
CCOC(=O)C(O)c1ccccc1 (stereo not given),,-1.05% (inactive)

SMILES,Potency,activation
Cc1c(N)cccc1[N+](=O)[O-],,0.785% [at 94.8 µM] (inactive)
CCCCCCCCCc1ccc(OCCOCCO)cc1,1.62 µM (active),
C=CC(=O)OCCOCCOCCOCCOC(=O)C=C,24.5 µM (active) and 27.1 µM (active),
COc1cc(Cl)ccc1Oc1ccc(Cl)cc1Cl,,-2.75% (inactive)
CCOc1ccc(O)cc1,61.1 µM (active),
Cc1cccc(C)c1OCC(=O)N[C@@H](Cc1ccccc1)[C@@H](O)C[C@H](Cc1ccccc1)NC(=O)[C@H](C(C)C)N1CCCNC1=O,29.8 µM (active),
Nc1cc(C(=O)O)c(O)c(S(=O)(=O)O)c1,,-3.73% (inactive)
CC(=O)[O][Al][O]C(C)=O,,-26.9% (inactive)
CCN(CC)CCNC(=O)c1cc(Br)c(N)cc1OC,,-6% (inactive)
Cn1c(=O)cc(Oc2ccc(F)cc2F)c2cnc(NCC(C)(C)O)nc21,30.6 µM (active),
C[C@@H](c1ncncc1F)C(O)(Cn1cncn1)c1ccc(F)cc1F (stereo not given in full),,0.323% (inactive)
O=C(O)CC(=O)C(=O)O,,21.3% [at 94.8 µM] (inactive)
COc1cc2c(cc1OC)C(C(C(=O)N(CCc1ccc(OC)c(OC)c1OC)CCc1ccc(OC)c(OC)c1OC)c1ccccc1)=NCC2 (stereo not given),,-12.3% (inactive)
CO[C@@H]1[C@H](OC(=O)/C=C/C=C/C=C/C=C/C(=O)O)CC[C@]2(CO2)[C@H]1[C@@]1(C)O[C@@H]1CC=C(C)C,24.3 µM (active),
NC(N)=NCCC[C@H](N)C(=O)O,,0.601% [at 8.36 µM] (inactive)
CCCCCCCN,,-6.58% [at 94.8 µM] (inactive)
O=C1c2ccccc2S(=O)(=O)N1CCCCN1CCN(c2ncccn2)CC1,,7.3% (inactive)
CCN(CC)c1ccc(C(=C2C=CC(=[N+](CC)CC)C=C2)c2cc(S(=O)(=O)O)ccc2S(=O)(=O)[O-])cc1,,9.39% (inactive)
CC/C=C\CCOC(=O)CC,,-16.2% (inactive)
CCC(C)(C)CC,,-0.967% [at 94.8 µM] (inactive)
